Source: PubChem BioAssay (National Center for Advancing Translational Sciences (NCATS))
RORg inh – qHTS for inhibitors of ROR gamma transcriptional activity | Nuclear receptor ROR-gamma (Mus musculus), P51450 | Drosophila S2 Gal4-RORgamma UAS-luciferase reporter, 20 h | Potency, µM (doses to about 53.6 µM), usual class: inhibitors | 5.4% of 310,000 active | AID 2551, 2010; also: nearly all actives have a fitted effect of over 60% in size
Target sequence (P51450 whole entry, looked up, the tested form may be a part): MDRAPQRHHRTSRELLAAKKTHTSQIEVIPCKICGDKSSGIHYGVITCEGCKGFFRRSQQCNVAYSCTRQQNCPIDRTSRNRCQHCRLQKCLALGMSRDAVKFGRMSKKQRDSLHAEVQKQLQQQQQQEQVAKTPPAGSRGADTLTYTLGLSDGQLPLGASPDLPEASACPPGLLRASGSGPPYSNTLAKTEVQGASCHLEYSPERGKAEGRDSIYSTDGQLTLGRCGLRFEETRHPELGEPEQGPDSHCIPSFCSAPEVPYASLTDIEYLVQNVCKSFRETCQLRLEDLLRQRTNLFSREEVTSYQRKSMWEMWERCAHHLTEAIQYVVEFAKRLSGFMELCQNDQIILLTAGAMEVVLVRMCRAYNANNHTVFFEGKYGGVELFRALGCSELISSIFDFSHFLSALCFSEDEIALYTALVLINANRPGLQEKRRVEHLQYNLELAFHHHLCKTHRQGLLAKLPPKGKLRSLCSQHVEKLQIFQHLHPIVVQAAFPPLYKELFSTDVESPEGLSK
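Read-out: Photinus luciferase luminescence; inhibitors lower reporter signal. Insect Schneider cells with Gal4-ROR gamma fusion under metallothionein promoter, UAS reporter; 700 uM final copper sulfate induction, 20 hr, ambient temperature.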
ELG1 repair inh – qHTS screen for small molecules that inhibit ELG1-dependent DNA repair in human embryonic kidney (HEK293T) cells expressing luciferase-tagged ELG1. 2.3% of 330,000 active. HEK293T ELG1-luciferase reporter, luminescence, 16 h; DNA damage induced by 5-fluorouridine. Potency, µM (doses to about 46.1 µM), actives largely listed as inhibitors. AID 504467, 2011; also: nearly all actives have a fitted effect of over 55% in size
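Reporter activity after DNA damage by 5-fluorouridine is monitored. Compound-treated cells incubate 16 hr at 37 °C, then ONE-Glo is added for 30 min before luminescence reading.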
VP16 counter – VP16 counterscreen qHTS for inhibitors of ROR gamma transcriptional activity | Drosophila S2 Gal4-VP16 UAS-luciferase, luminescence, 20 h | Potency, µM (doses to about 53.6 µM), most hits filed as inhibitors | 3.5% of 310,000 active;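 also: Gal4-VP16 expression switched on by copper sulfate through the metallothionein promoter; nearly all actives have a fitted effect of over 50% in size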
MCF10A rerep – A quantitative high throughput screen for small molecules that induce DNA re-replication in MCF 10a normal breast cells; MCF 10A DNA re-replication, Hoechst nuclear intensity, 48 h; Potency, µM (doses to about 46.1 µM), actives largely listed as activators; 2.9% of 350,000 active; also: nearly all actives have a fitted effect of over 50% in size
SW480 rereplic – A quantitative high throughput screen for small molecules that induce DNA re-replication in SW480 colon adenocarcinoma cells; SW480 DNA re-replication, Hoechst DNA content imaging, 48 h; Potency, µM (doses to about 46.1 µM), usual class: activators; 1.8% of 340,000 active; AID 624297, 2012; also: nearly all actives have a fitted effect of over 55% in size
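Cells (250 per well) received 23 nL compound or DMSO by pin tool and were kept 48 hr at 37 C, 5% CO2. Nuclei were then stained with Hoechst for 40 min and scanned for DNA content.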
Numbers stand for hits; n = inactive; u = inconclusive; x = no result shown; [ ] = dose if it differs, or a comment. In the library only some 10% were active in any assay of this set; here they are far more common. Calls follow the shape of the dose curve; as a rule, active = well fitted curve in the direction sought with a large enough effect; inconclusive = small, poorly fitted or top-dose-only effect, or another doubt; inactive = no such curve, though single readings can be large; an effect the other way counts as inactive or inconclusive.

SMILES	RORg inh	ELG1 repair inh	VP16 counter	MCF10A rerep	SW480 rereplic
Fc1cccc2sc(Nc3nc4ccccc4s3)nc12	4.47µM	u	7.08µM	u	n
CC(C(=O)O/N=C(\N)c1ccccn1)c1ccc([N+](=O)[O-])cc1 (centres undefined)	n	u	n	n	n
COc1ccc(CNC(=O)COc2ccc(OC)cc2)cc1	n	n	n	n	n
COc1ccc2c(c1)cc(C(=O)N[C@@H](CCSC)C(=O)N1CCC[C@H]1C(=O)O)n2C	n	u	n	n	n
O=C(O)/C=C/C(=O)Nc1ccccc1C(=O)OCC(=O)c1ccc2c(c1)OCCO2	7.9µM	u	8.9µM	u	n
Nc1ncnc2c1C1(CCCCC1)Cc1ccccc1-2	n	10.3µM	n	n	n
CC(C)N1CC2=C(OC(N)=C(C#N)C2c2cccnc2)/C(=C/c2cccnc2)C1 (centres undefined)	n	n	n	n	n
COCC(=O)OC1CCn2c1nc1c2C(=O)C(C)=C(NC(C)=O)C1=O (centres undefined)	x	x	x	9.2µM	1.5µM
CCN(CC)S(=O)(=O)c1ccc(N2CCOCC2)c(NC(=O)Cc2cccc3ccccc23)c1	n	7.3µM	n	n	n
Cc1cccc(C(=O)N=c2c(C#N)cc3c(=O)n4cccc(C)c4nc3n2Cc2ccco2)c1	n	u	n	18.4µM	23.1µM
CC(C)c1nnc(NC(=O)c2sc3ccccc3c2Cl)s1	8.9µM	u	u	n	n[9.22 µM]
COc1ccc(C(=O)N/N=C/C2CC=CCC2)cc1OC (centres undefined)	n	n	n	n	n
FC(F)Oc1ccccc1NC(=S)NCc1ccco1	n	n	n	n	n
O=C(C1CCN(S(=O)(=O)N2CCC3(CC2)OCCO3)CC1)N1CCN(Cc2ccccc2)CC1	n	n	n	u	5.8µM
COc1ccc(C2=NOC(C(=O)NCc3cccs3)C2)cc1OC (centres undefined)	n	u	n	1.2µM	5.2µM
COCCN(C(=O)CSc1nc2nc(C)cc(C)n2n1)c1c(N)n(Cc2ccccc2)c(=O)[nH]c1=O	n	n	n	n	n
COc1ccccc1-n1c(C)nc2cc(C(=O)NCCN3CCOCC3)ccc21	n	n	n	n	3.7µM
O=C(Nc1ccccc1C(=O)O)c1cc(S(=O)(=O)Nc2ccccc2)ccc1Cl	n	n	n	n	n[1.84 µM]
CCCN(CCC)CC(O)Cn1cc(/C=C/C(=O)c2cccs2)c2ccccc21 (centres undefined)	n	n	u	u	16.4µM
Clc1cccc(-c2nnc(-c3ccccc3)o2)c1	n	u	u	16.4µM	n
CC(C)OC(=O)c1cc2c(OC[C@@H](O)CNC(C)(C)C)cccc2[nH]1	n	x	n	x	x
CCCn1nc(NC(=O)c2ccco2)c2cc3cc(C)ccc3nc21	n	u	n	n	18µM
S=c1[nH]nc(-c2ccco2)n1/N=C/c1c(Cl)cccc1Cl	n	n	n	n	n
CCCCC(=O)Nc1ccccc1C(=O)OCC(=O)c1ccc2c(c1)OCCO2	u	n	u	n	n
COC(=O)c1c(C)cc(C)c2c1CC(C)(C)C2=O	n	u	n	n	n
SMILES	RORg inh	ELG1 repair inh	VP16 counter	MCF10A rerep	SW480 rereplic
O=C(c1ccc2c(=O)n(Cc3ccc(Cl)cc3)c(=S)[nH]c2c1)N1CCOCC1	4µM	u	7.1µM	n	u
CCC(C)NC(=O)Cn1c(COc2ccc(Cl)cc2Cl)nc2ccccc21 (centres undefined)	u	u	u	n	u
CCC(C)n1c(=S)[nH]c2c(sc3ccc([N+](=O)[O-])cc32)c1=O (centres undefined)	0.631µM	u	1.26µM	u	n
CCn1nc(NC(=O)C2CCCO2)c2cc3cccc(C)c3nc21 (centres undefined)	n	u	n	u	18µM
CCCCCCSc1ccc(-c2nc3cnccn3c2NCCCC)cc1	x	n	x	u	21µM
COc1ccccc1C(=O)Nc1ccc2c(c1)CCCN2C(=O)c1ccccc1	n	u	n	n	n
CC1=CC2(O)OCCN(CCO)C2=CC1=O (centres undefined)	16µM	n	16µM	n	n
O=C(CC(O)(CC(=O)OCc1ccccc1)C(=O)OCc1ccccc1)OCc1ccccc1	x	x	x	18.4µM	n
C/C(=N/NS(=O)(=O)c1ccc(Cl)cc1)c1cccc(NC(=O)c2ccc(Cl)cc2Cl)c1	u	n	n	u	n
COCCn1c(N)c(S(=O)(=O)c2cccs2)c2nc3ccccc3nc21	n	n	n	23µM	n
Cc1ccc(C(=O)Nc2ccccc2C(=O)NCc2ccco2)cc1	x	n	x	n	n
CCOc1ccc(CCNC(=O)c2ccc3c(=O)[nH]c4c(C(=O)NC(C)C)sc(=S)n4c3c2)cc1	n	u	n	n	n
Cc1ccnc(N2C(=O)CSC2c2ccc(Cl)cc2)c1 (centres undefined)	n	n	n	n	n
Cc1cccc(N2CCN(c3nc(C)cc(C)c3C#N)CC2C)c1 (centres undefined)	x	u	x	18µM	u
COc1ccc(C2=CC(c3sccc3C)n3nnnc3N2)cc1 (centres undefined)	u	u	n	u	n
NNC(=S)NC1CCCCC1	2.82µM	n	7.08µM	n	n
O=C(Cc1ccc(N2CCNC2=O)cc1)N1CCCC(Nc2ccc(F)c(F)c2)C1 (centres undefined)	n	n	n	u	5.8µM
CCCNCC(O)Cn1c2ccccc2n2c(=O)cc(C)c(C#N)c12 (centres undefined)	0.71µM	u	n	n	n
CCNC(=S)N(Cc1ccccc1)Cc1nc2ccccc2c(=O)[nH]1	6.3µM	n	7.1µM	n	n
COC1OC2COC(c3ccccc3)OC2C(=O)C1NC(=O)c1ccccc1 (centres undefined)	x	x	x	n	n
CC1(C)CN=C(N(C(=O)Nc2ccccc2)c2ccccc2F)S1	n	n	n	u	n
Nc1ccc(C(=O)N2CCN(S(=O)(=O)c3ccc4c(c3)OCCCO4)CC2)cc1[N+](=O)[O-]	x	u	x	n	n
O=C(COc1ccccc1)NNC(=S)NC(=O)c1ccccc1	6.3µM	u	11µM	n	n
NC(=O)c1ccc(NC(=O)COC(=O)c2c3c(nc4ccccc24)/C(=C\c2cccs2)CCC3)cc1	4.47µM	7.31µM	5.01µM	23.1µM	20.6µM
CCOC(=O)C1CCCN(c2cc(C)nc3cc(-c4ccc(Cl)cc4)nn23)C1 (centres undefined)	u	26µM	n	n	n
CCN1C(C)=C(C(=O)OC(C)C)C(c2ccccc2Cl)C(C(=O)O)=C1C(=O)O (centres undefined)	u	x	n	x	x
COc1cccc(-c2cc(C(=O)NCC3CCCO3)c3cc(Br)cc(C)c3n2)c1 (centres undefined)	n	n	n	n	n
CCNC(=S)N/N=C/c1cccc(OCc2c(F)cccc2Cl)c1	0.71µM	u	0.71µM	u	n
